Source: PubChem BioAssay
Keap1 Nrf2 FP = Keap1-Nrf2 protein-protein interaction inhibitors, primary screen, biochemical, fluorescence polarization, single point | Kelch-like ECH-associated protein 1 (Homo sapiens), Q14145 | Keap1 Kelch-Nrf2 peptide fluorescence polarization, 1536-well | inhibition, % at 9.4 µM | 340,000 compounds, 0.15% hits | AID 504523, 2011; in the data active = inhibition above about 12%;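 note: human Keap1 Kelch domain with fluorescein labeled Nrf2 9mer peptide probe; 0% = neutral control wells and 100% = peptide positive control; higher means more block of Keap1 binding to Nrf2 peptide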
Target sequence (Q14145 whole entry, looked up, the tested form may be a part): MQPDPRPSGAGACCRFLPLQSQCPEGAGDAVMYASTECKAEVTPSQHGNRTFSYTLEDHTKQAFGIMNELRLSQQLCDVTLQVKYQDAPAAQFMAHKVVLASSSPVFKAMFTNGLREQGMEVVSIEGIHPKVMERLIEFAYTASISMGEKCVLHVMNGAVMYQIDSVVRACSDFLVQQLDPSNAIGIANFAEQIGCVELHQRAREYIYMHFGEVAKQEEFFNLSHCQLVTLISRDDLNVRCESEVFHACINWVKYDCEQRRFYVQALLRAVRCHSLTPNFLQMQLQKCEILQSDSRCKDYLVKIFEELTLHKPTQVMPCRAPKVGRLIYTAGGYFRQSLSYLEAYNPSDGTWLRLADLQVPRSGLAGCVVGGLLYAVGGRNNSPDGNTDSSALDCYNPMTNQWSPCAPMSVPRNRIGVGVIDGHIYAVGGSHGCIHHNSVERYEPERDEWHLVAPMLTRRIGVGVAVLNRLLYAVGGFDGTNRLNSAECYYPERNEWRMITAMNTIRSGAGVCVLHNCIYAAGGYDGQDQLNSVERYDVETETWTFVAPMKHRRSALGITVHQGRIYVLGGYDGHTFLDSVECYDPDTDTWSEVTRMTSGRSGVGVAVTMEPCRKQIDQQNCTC
EBNA-1 inhibitor = EBNA-1 DNA-binding inhibitors, primary screen, biochemical, fluorescence polarization; inhibition, % at 14.8 µM; 300,000 compounds, 0.34% hits; AID 1950, 2009; in the data active = inhibition above about 28%
E coli Lon inh = inhibitors of E. coli Lon protease, primary screen, biochemical, fluorescence polarization; P0A9M0; purified E. coli Lon protease; inhibition, % at 7.94 µM; 360,000 compounds, 0.42% hits; AID 602123, 2011; in the data active = inhibition above about 13%, passing the limit was not always enough;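 note: 0% = enzyme with probe and DMSO and 100% = no enzyme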
C-LANA FP = inhibitors of KSHV C-LANA binding to DNA, primary screen, biochemical, fluorescence polarization, FAM-LBS DNA, MBP-C-LANA, single point; Kaposi's sarcoma herpesvirus LANA C-terminal domain (residues 932-1162) DNA binding; inhibition, % at 9 µM; 340,000 compounds, 0.078% hits;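 active = highest replicate inhibition at or above 60% at 9 µM, even if other replicates fall short; inactive = all replicates below 60% inhibition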;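 note: 0% = neutral control wells and 100% = 4 µM acridine orange control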
ZTA counter = counter-screen for EBNA-1 inhibitors: inhibitors of Epstein-Barr virus ZTA; ZTA-DNA binding, fluorescence polarization; inhibition, % at 11 µM; 320,000 compounds, 0.15% hits; AID 2234; P03206; in the data active = inhibition above about 33%
eLon confirm = E. coli Lon protease inhibitor retest, confirmation, biochemical, fluorescence polarization; purified E. coli Lon; AID 602230, 2012; shares compounds with E coli Lon inh; 1,400 compounds, 31% hits; inhibition, % at 7.94 µM; in the data active = inhibition above about 16%;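 note: 0% = enzyme with probe and DMSO and 100% = no enzyme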
Active calls of the source: *; i = inactive; · = no result shown; + = active, no number. Hits are enriched below; roughly 0.85% of the tested compounds scored in any of these assays.

SMILES	Keap1 Nrf2 FP	EBNA-1 inhibitor	E coli Lon inh	C-LANA FP	ZTA counter	eLon confirm
COc1ccc2c3c(cccc13)C(=O)N(O)C2=O	-1.8	-1.2	37.7*	1.0	14.4	86.7*
Cc1ccc(S(=O)(=O)N(C)CC(=O)N2CCN(Cc3ccccc3)CC2)cc1	-1.7	·	-12.2	-0.6	·	·
O=C(Nc1ccc(OCc2ccccc2)cc1)Nc1cccnc1	0.9	-6.2	6.1	2.7	10.7	·
Cc1cccc(Nc2nc(N)nc(CN3CCN(Cc4ccc5c(c4)OCO5)CC3)n2)c1	1.1	3.3	19.4*	0.4	-20.1	-0.6
O=C1C(=O)c2ccccc2C(O)=C1CCCCl	1.3	1.5	77.2*	4.3	-5.0	4.7
Cc1cc(Br)cn2c(Cc3ccsc3)c(-c3ccc(Cl)cc3)nc12	·	·	17.2*	·	·	30.5*
Cc1ccc2nc(-c3ccc(SCC(=O)Nc4nnc(C)s4)nc3)[nH]c2c1	-3.4	19.1	-0.8	0.7	-0.1	·
COc1ccccc1N1C(=O)c2cccc3c(N(C)CCO)ccc(c23)C1=O	10.0	0.1	175.6*	47.6	1.3	76.1*
CN(C(=O)c1ccccc1C(=O)OCC(=O)c1ccccc1)c1ccccc1	7.3	·	12.3	2.8	9.6	·
CC[C@@H]1CCCCc2ccccc2[C@H](C(=O)C[C@H](O)CC(C)=O)OC1=O	2.7	·	-5.2	0.7	·	·
NNC(=O)c1cc(C23CC4CC(CC(C4)C2)C3)[nH]n1	-0.6	8.0	-2.9	-0.5	2.0	·
COc1ccc(OC)c(CN2CCCCCC2)c1	-2.5	-3.5	20.6*	-1.7	-19.9	121.0*
CC(=O)Nc1ccc(S(=O)(=O)Nc2nc3ccccc3nc2Nc2cccc(O)c2)cc1	-3.6	-2.9	4.8	0.8	1.8	·
COC(=O)c1c(=O)n(O)c2ccc(OC)cc2[n+]1[O-]	23.6*	11.2	142.5*	48.4	3.8	88.3*
COC(=O)c1nn(-c2cccc(C(F)(F)F)c2)ccc1=O	-3.0	6.0	19.5*	-1.2	-1.1	-8.8
CNC(=O)CSc1nc2cccnc2n1-c1ccc(F)cc1	0.1	·	28.3*	-0.6	·	-11.3
COc1ccc(C(=O)COC(=O)c2ccccc2C(=O)N(C)c2ccccc2)c(OC)c1	-9.6	-12.3	40.1*	-0.9	-4.2	8.4
O=C(NCc1cccs1)c1ccc2sc(COCCO)nc2c1	·	·	-3.1	·	·	·
Cc1ccc(NC(=O)C2(C)CCCN(C(C)C)C2)cc1C (centres undefined)	·	·	1.1	·	·	·
N#CC1=C2N=C(N)c3ccccc3N2C2=C(C(=O)CCC2)C1c1ccc(Cl)cc1 (centres undefined)	-2.6	-15.6	2.9	0.5	-7.0	·
Cc1cc(C)c(S(=O)(=O)NCc2ccc3c(c2)cc(C)n3C)c(C)c1	-2.3	10.7	13.9	1.3	4.4	·
CCc1cccc(C)c1NC(=O)C1=C(C(=O)O)CCCC1	-1.5	-3.9	18.8*	3.3	-11.3	32.3*
Cc1ccc(S(=O)(=O)NC(=O)NCc2ccc(Cl)cc2)cc1	-1.8	6.4	15.5*	-1.3	-7.1	5.8
Cc1ccc2[nH]cc(/C=C/c3cc[n+](C)cc3)c2c1	-167.4	·	-316.6	-21.3	·	·
CCN(CC(=O)Nc1c(F)cccc1F)C(=O)CNC(=O)C1CCCCC1	-5.0	-19.7	5.1	0.0	-3.2	·
SMILES	Keap1 Nrf2 FP	EBNA-1 inhibitor	E coli Lon inh	C-LANA FP	ZTA counter	eLon confirm
COC(=O)c1[nH]c2cccc(OC)c2c1NC(=O)CCN1CCN(c2ccccc2OC)CC1	4.3	4.2	20.7*	-1.6	1.7	6.5
O=C(Nc1cccc(S(=O)(=O)N2CCCCC2)c1)c1ccc2c(=O)n3c(nc2c1)CCCCC3	1.8	2.8	25.3*	0.3	0.1	6.0
CCC(c1nnc(SC(C)C(=O)NC2CC2)n1-c1ccc(OC)cc1)N(C)C (centres undefined)	1.7	·	18.9*	1.0	-7.5	3.6
Cc1nnc(SCC(=O)Nc2ccc(C(N)=O)cc2)n1-c1ccccc1	0.2	2.2	-7.0	0.2	15.7	·
O=c1nc2ccccc2c(NS(=O)(=O)c2ccccc2)n1-c1ccccc1	2.0	-0.2	61.0*	-1.3	13.1	5.7
C=CC[C@H](CC(=O)N(CCO)Cc1ccccc1)C(=O)N[C@@H](COC(=O)[C@@H](CC=C)CC(=O)OC(C)(C)C)Cc1c[nH]c2ccccc12	-8.4	·	21.0*	-0.9	·	7.7
C[C@H]1CN([C@@H](C)CO)C(=O)CCCn2nncc2CO[C@H]1CN(C)C(=O)NC1CCCCC1	·	·	12.6*	·	·	-2.6
CCN(CC)S(=O)(=O)c1ccc(C(=O)NCc2cccs2)cc1	-7.7	4.2	18.9*	1.6	2.2	1.2
O=C(/C=C/c1ccccc1Cl)OCC(=O)c1ccc[nH]1	-0.9	·	0.3	0.8	1.3	·
COc1ccc(CNC(NC(=O)c2ccccc2)(C(F)(F)F)C(F)(F)F)cc1	-3.8	-8.7	29.6*	-1.3	-3.6	3.0
Cc1oc2c(O)c(O)ccc2c(=O)c1-c1ccc(Cl)cc1	0.1	11.1	16.1*	2.8	5.1	13.4
CC(=O)N1CCN(C(=O)OC2CC3CC2[C@H]2CCCCN2C3=O)CC1 (some centres undefined)	·	·	3.3	·	·	·
COc1cccc(NC(=O)Nc2nnc(Cc3ccc(OC)c(OC)c3)s2)c1	0.1	8.0	-3.3	-0.5	-12.7	·
COCOc1cccc(CN2CCC2(C)C(=O)Nc2ccc(C)cc2)c1 (centres undefined)	·	·	-0.7	·	·	·
CC(C)c1onc(C(=O)Nc2cccnc2Cl)c1[N+](=O)[O-]	-4.1	6.9	18.6*	0.8	-4.6	-17.2
Cc1noc(C)c1S(=O)(=O)N(C)C[C@@H]1OCc2cnnn2CCCC(=O)N([C@@H](C)CO)C[C@H]1C	·	·	14.6*	·	·	-10.1
O=C1C(Cl)=C(N2CCN(Cc3ccccc3)CC2)C(=O)N1Cc1ccccc1	-2.6	-4.0	36.3*	4.5	-11.1	0.1
Nc1[nH]c(=O)[nH]c(=O)c1N=Cc1ccccc1	9.1	·	90.0*	30.4	·	53.1*
c1coc(-c2cnc3ccccc3n2)c1	·	·	35.5*	·	·	6.0
Cc1ccc(-n2nc3c(=O)n(CC(=O)NCCc4ccco4)nc(C)c3c2C)cc1	-7.8	0.2	35.7*	-0.1	0.0	-2.5
C=CC[C@@H](CC(=O)N(CCO)Cc1ccccc1)C(=O)N[C@@H](COC(=O)[C@H](CC=C)CC(=O)OC(C)(C)C)Cc1c[nH]c2ccccc12	-0.4	·	-3.9	1.1	·	·
